Screening data: PubChem, National Center for Advancing Translational Sciences (NCATS)
In the library only some 9% were active in any assay of this set; here they are far more common.
HttQ103 aggreg = inhibitors of mutant huntingtin aggregate formation in PC12 cells; 220,000 tested, 1.1% active; Potency, µM (titrated, usually from 46.1 µM), inactives show at the top dose activity change, negative = inhibition, actives largely listed as inhibitors; PC12 HttQ103-GFP aggregates, Acumen cytometry, 40 h; further: on the % scale 0 is the no-effect control and ±100 the full control effect; nearly all actives have a fitted effect of over 60% in size
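PC12 cells with ecdysone-inducible HTT exon1 Q103-GFP, induced by 100 nM tebufenozide, given compounds in a concentration series. GFP aggregates (1–25 um, 6 SD above background) counted in lysates by laser-scanning cytometry, 488 nm excitation.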
HTT cytoprotect = Huntington cell model cytoprotection by ATP luminescence | PC12 HTT-Q103 induced, cytoprotection, ATP luminescence, 40 h | Potency, µM (top dose mostly 56.4 µM), for inactives: cytoprotection (ATP increase), actives largely listed as activators | 230,000 tested, 0.14% active; further: % of control where 0% means no effect; nearly all actives have a fitted effect of over 45% in size
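Compounds added alongside 100 nM tebufenozide, which induces toxic Q103 huntingtin exon 1-GFP in stable PC12 cells; surviving cells quantified by luminescent ATP measurement. Medium: phenol red-free DMEM, 5% equine and 5% calf serum.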
Luc counter = blocks Kinase-Glo luciferase, a counter-screen artifact; Kinase-Glo luciferase, ATP luminescence, 8 min; Potency, µM (series often up to 38.3 µM), inactives show at the highest dose activity change, negative = inhibition, actives largely listed as inhibitors; 200,000 tested, 0.28% active; Q27757; further: on the % scale 0 is the no-effect control and ±100 the full control effect; nearly all actives have a fitted effect of over 60% in size
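Recombinant Kinase-Glo luciferase, 10 uM ATP (linear range), luciferin; imidazole pH 7.2 / KCl / MgCl2 / Tween / BSA buffer; 8 min RT; luminescence.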
HPGD inh = inhibitors of human 15-hydroxyprostaglandin dehydrogenase (HPGD) | purified HPGD, NADH fluorescence kinetic, PGE2 substrate | Potency, µM, without a hit: top-dose activity change, negative = inhibition, usual class: inhibitors | AID 894 | 150,000 tested, 4.3% active; active means well fitted inhibition curve with a large enough effect, not every such curve was filed as active; inconclusive means small, poorly fitted or top-dose-only effect, or another doubt; inactive means no such curve, though single readings can be large or run the other way; further: on the % scale 0 is the no-effect control and ±100 the full control effect
Target sequence (P15428 whole entry, looked up): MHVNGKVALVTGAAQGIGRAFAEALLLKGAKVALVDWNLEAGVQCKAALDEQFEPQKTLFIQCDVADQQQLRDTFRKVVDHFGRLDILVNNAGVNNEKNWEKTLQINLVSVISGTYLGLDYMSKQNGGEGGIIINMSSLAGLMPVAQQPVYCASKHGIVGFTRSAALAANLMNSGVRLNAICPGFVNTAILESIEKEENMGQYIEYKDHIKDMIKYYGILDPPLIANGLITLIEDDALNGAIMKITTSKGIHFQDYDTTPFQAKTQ
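NADH formation kinetics: reaction with 30 uM PGE2 and 1 mM NAD+ (final), 20 nM enzyme, Tris-HCl pH 8 with Tween 20, after 15 min compound preincubation at room temperature. Fluorescence change, last versus first of five reads.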
LMNA splice mod = changes lamin A minigene splicing in HeLa cells; 200,000 tested, 0.01% active; HeLa LMNA splicing GFP/RFP minigene ratio, 48 h; Potency, µM (top dose mostly 46.1 µM), for inactives: at the highest dose ratio change, negative = inhibition, most hits filed as inhibitors; AID 1487; active means well fitted inhibition curve with a large enough effect in the signal ratio, with a control signal flat, not every such curve was filed as active; inconclusive means small, poorly fitted or top-dose-only effect, or effect the other way, or a change in a side signal; the % refers to the signal ratio; further: on the % scale 0 is the no-effect control and ±100 the full control effect
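S3 HeLa cells stably expressing lamin A-EGFP splicing minigene plus DsRed2, 600 cells/well, 48 h compound exposure at 37C. Laser-scanning cytometry; analysed as GFP (500-530 nm)/RFP (575-640 nm) total intensity ratio; 0.5% DMSO vehicle.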
ALDH1A1 inh = inhibitors of human aldehyde dehydrogenase 1A1 | P00352 | Purified ALDH1A1, NADH fluorescence, propionaldehyde substrate | AID 1030 | Potency, µM (titrated, usually from 75.3 µM), inactives show at the highest dose activity, negative = inhibition, usual class: inhibitors | 220,000 tested, 7.3% active; active means well fitted inhibition curve with a large enough effect, not every such curve was filed as active; inconclusive means small, poorly fitted or top-dose-only effect, or another doubt; inactive means no such curve, though single readings can be large or run the other way;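 further: plate controls were no enzyme wells and a reference inhibitor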
Target sequence (P00352 whole entry, looked up): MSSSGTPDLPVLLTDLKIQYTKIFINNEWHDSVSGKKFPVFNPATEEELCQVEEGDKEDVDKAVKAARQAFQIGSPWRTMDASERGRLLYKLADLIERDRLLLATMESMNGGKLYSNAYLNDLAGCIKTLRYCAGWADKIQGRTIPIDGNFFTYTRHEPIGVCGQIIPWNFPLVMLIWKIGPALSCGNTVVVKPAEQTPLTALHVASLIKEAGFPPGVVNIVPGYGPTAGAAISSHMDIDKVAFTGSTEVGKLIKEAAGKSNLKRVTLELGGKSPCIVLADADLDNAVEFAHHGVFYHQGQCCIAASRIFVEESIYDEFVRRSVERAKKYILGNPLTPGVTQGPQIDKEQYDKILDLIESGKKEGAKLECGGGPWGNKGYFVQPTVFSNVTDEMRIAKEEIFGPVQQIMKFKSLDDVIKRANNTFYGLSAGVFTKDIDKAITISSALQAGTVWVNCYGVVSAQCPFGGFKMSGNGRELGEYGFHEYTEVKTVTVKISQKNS
Numbers without * were called inactive; ? = inconclusive; nt = no result given; [ ] = another dose, or the depositor's remark. Unless noted, the call rests on the fitted dose curve; in most records, active means well fitted curve in the direction sought with a large enough effect; inconclusive means small, poorly fitted or top-dose-only effect, or another doubt; inactive means no such curve, though single readings can be large; an effect the other way counts as inactive or inconclusive. Potency means the concentration at half of the fitted maximal effect.

SMILES	HttQ103 aggreg	HTT cytoprotect	Luc counter	HPGD inh	LMNA splice mod	ALDH1A1 inh
COC(=O)c1ccccc1NC(=S)NC(=O)COc1ccc(C(C)C)cc1	-5%	7%[10 µM]	0%	-14%	-11%	18µM*
Cc1cc(C)nc(N(C#N)CC(=O)c2ccccc2)n1	?	-13%	-23%	-28%	-3%	28µM*
CCOC(=O)C(C)Sc1nc2c(c(=O)[nH]c(=O)n2C)n1C/C=C(/C)Cl (configuration not stated)	11%	-1%[0.074 µM]	3%	22µM*	-1%	7.1µM*
COc1ccccc1N1C(=O)C2C3C=CC(C3)C2C1=O (configuration not stated)	6%	21%[10 µM]	0%	-10%	3%	-5%
C(=C\c1ccccc1)/CSc1nnc(-c2cnccn2)n1Cc1ccco1	-4%	7%[1.9 µM]	-2%	-20%	?	22µM*
CC(=O)c1cccc(NC(=S)NC(=O)c2ccccc2C)c1	?	-92%[10 µM]	2%	nt	23%[46 µM]	?
CC1(C)OC(=O)C(=CNc2ncccn2)C(=O)O1	3%	5%	1%	-7%	7%	?
O=C1CN(C(=O)COC(=O)CNS(=O)(=O)c2ccccc2)c2ccccc2N1	9%	-46%	2%	nt	2%[46 µM]	2%
CCCCNC(=S)N=Nc1c(O)[nH]c2ccccc12	?	1%	1%	nt	nt	?
N/C(=N\OC(=O)c1ccco1)c1ccccn1	nt	nt	13µM*	nt	nt	-11%
COc1cc(NC(=O)c2ccc3c(c2)OCCO3)ccc1NC(=O)c1ccco1	6%[9.22 µM]	18%[10 µM]	-4%	nt	3%[46 µM]	54%
COC(=O)CSc1ncnc2scc(-c3ccccc3)c12	-9%[9.22 µM]	-1%[10 µM]	nt	nt	nt	nt
COC(=O)c1sc(NC(=O)c2ccoc2C)nc1C	-12%	18%[10 µM]	7.9µM*	-22%	-7%	-4%
Nc1ccc(C(=O)O)c(O)c1 (tested in a mixture with another compound)	nt	-83%	-7%	-24%	nt	nt
CCOc1ccc(CN2CCNC(=O)C2CC(=O)NCCC2=CCCCC2)cc1 (configuration not stated)	-6%[9.22 µM]	-6%[10 µM]	-1%	nt	nt	?
O=C(CSc1nnnn1-c1ccccc1)Nc1nsc(-c2ccc(Cl)cc2)n1	-28%	5%[10 µM]	1%	?	8%	?
O=C(c1cn(-c2ccccc2)nc1-c1ccccc1)N1CCOCC1	3%	-12%	10%	-5%	1%	?
O=C(CSc1ccc([N+](=O)[O-])cc1)NCC1CCCCC1	-12%	-20%	-2%	nt	nt	28µM*
CC1CCCC(C)N1/N=C/c1ccc(N(C)C)cc1 (configuration not stated)	17%	-15%[10 µM]	5%	nt	-12%[46 µM]	4µM*
CCC1(C)Nc2ccccc2C(=O)N1O (configuration not stated)	-19%	0%	3%	25µM*	2%	-5%
CCC1(c2ccc(Cl)cc2)NC(=S)N(c2ccccc2)N1 (configuration not stated)	0%	3%[10 µM]	-1%	-17%	-6%	13µM*
Cc1ccc(S(=O)(=O)/N=C2/C=C(Sc3ncn[nH]3)C(=O)c3ccccc32)c(C)c1	5µM*	-19%[10 µM]	-4%	1.4µM*	?	13µM*
O=C(O)CC12C[C@H]3C[C@@H](C1)CC(n1ncc(N4CCN(c5ccccc5)CC4)c(Cl)c1=O)(C3)C2	0%	-5%[10 µM]	0%	-14%	-8%	7.9µM*
Cc1ccc(OCCNc2cc(N3CCN(CCO)CC3)ccc2[N+](=O)[O-])cc1C	-9%	5%[10 µM]	-1%	35µM*	-10%	?
O=C(CSc1nnnn1-c1cccnc1)Nc1ccc(OCc2ccccc2)cc1	-16%	-35%	-6%	-12%	2%	4µM*
SMILES	HttQ103 aggreg	HTT cytoprotect	Luc counter	HPGD inh	LMNA splice mod	ALDH1A1 inh
COc1ccc2c(c1)c(C(=O)N/N=C/c1ccccc1Cl)c(C)n2C	19%[9.22 µM]	8%[10 µM]	nt	nt	nt	nt
CN/S(=N/S(=O)(=O)c1ccccc1)c1ccc(C)cc1 (configuration not stated)	2%	2%	-2%	-9%	6%	-5%
CCn1c(/C=C/Nc2ccccc2)[n+](CC)c2ccc(Cl)cc21	13%	nt	1%	-6%	10%	1%
Cn1c(=O)c(Nc2ccc(O)cc2)c2c3c(cccc31)C(=O)c1ccccc1-2	1%	-18%[10 µM]	-14%	25µM*	-17%	-2%
COc1ccc(-c2[nH]ncc2CN(CCO)CC23CC4CC(CC(C4)C2)C3)c(OC)c1	-10%[9.22 µM]	-3%[10 µM]	0%	nt	3%[46 µM]	1%
CC(C)(C)CC(=O)N1CCC(c2nc3c(nnn3Cc3c(F)cccc3Cl)c(=O)[nH]2)CC1	-14%	-13%[10 µM]	nt	nt	-4%	3%
Cc1cc(C)n(-c2ccc(C(=O)OCC(=O)c3ccc(Br)s3)cc2)n1	-10%	-11%	-4%	-12%	3%	22µM*
Cc1cccn2c(CN(C)CC3CCCCO3)c(C(=O)N3CCCCC3)nc12 (configuration not stated)	-8%	-14%	nt	nt	nt	0.2µM*
Cc1cc2c(cc1C)/C(=C\C(N)=O)NC(C)(C)C2	-7%	-8%	0%	-8%	-5%	-1%
COc1ccc(NC(=O)C2C3C=CC(C3)C2C(=O)O)cc1 (configuration not stated)	3%[9.22 µM]	19%[10 µM]	nt	nt	nt	nt
CC(=O)N1CCCc2cc(S(=O)(=O)NCc3ccc(C)cc3)ccc21	?	15%[10 µM]	1%	-8%	?	?
O=C(O)CNS(=O)(=O)c1ccc(Br)s1	16%	-1%	2%	-12%	6%	4%
CCCN(CCC)C(=O)CSc1nc2ccsc2c(=O)n1NC(=O)c1ccccc1	15%	-10%	-2%	-3%	-1%	5%
CC(C)CC(=O)NC(=S)Nc1ccccc1F	15%	-12%	-3%	20µM*	9%	-4%
Cc1c(NC(=O)OCCNC(=O)Nc2ccccc2)sc(=S)n1C	11%	-29%	-5%	-15%	-3%	-9%
CCC1=C2CC[C@H]3C(=O)N(c4ccccc4)C(=O)[C@H]3[C@H]2[C@@]2(C)C(=O)N(CC(=O)OC)C(=O)N2C1=O	nt	-11%	-6%	-6%	nt	-12%
COc1ccc(CNC(=S)N/N=C/c2ccc(O)c(OC)c2)cc1	-12%	11%[10 µM]	2%	-15%	2%	1%
CCN1CCN(CCCOc2ccccc2-c2ccccc2)CC1	nt	nt	-2%	nt	nt	11µM*
